Measured values from PubChem BioAssay.
Calls of active or inactive are those of the source. Cut-off read from the data, not from the text of the source, unless noted: active = response above about 15%; inactive = the rest.

Legend:
[1] = inhibitors of CD8+ T cell-vesicle binding, pilot screen, LFA-1/ICAM-1 modulator project, MLPCN validation set, flow cytometry (AID 2523;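 active = response below a set limit, under 55% cells CD8-positive and vesicle-bound, and CD8 cells' 90th-percentile brightness under 279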;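 for vesicle binding response: mean PE anti-B7-1 fluorescence of CD8+ cells relative to row control; 100% = QL9-loaded vesicles with DMSO vehicle in the same plate row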); conditions: 2C mouse CD8+ T cells, at 7 µM, stronger effect = lower value; double positive events: measured here: CD8+/vesicle+ event percentage
[2] = molecular target: Integrin beta-1 (Homo sapiens) + Integrin alpha-4 (Homo sapiens) (UniProt P13612+P05556); assay: inhibition of HUTS-21 binding to VLA-4, pilot screen, VLA-4 allosteric modulator project, U937 cells, HUTS-21 mAb, flow cytometry, validation set (AID 2674;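 active = inhibition above 50%, about 3 SD of the validation set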;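 note: antibody binding induced by the VLA-4 ligand LDV present at three times its Kd; 0% = LDV ligand with antibody and no compound and 100% = antibody without LDV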); conditions: HUTS-21 LIBS mAb binding, at 6.7 µM, stronger effect = higher value, binding induced by LDV ligand
[3] = superoxide lowering in aged yeast cells, pilot screen, validation compound set (AID 2706;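 active = superoxide response below 65% of plate, a cut near 3 SD across the whole screen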;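 note: yeast exposed to compound for one week at 30 degrees C before staining; 100% = mean of all compound wells on the same plate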); conditions: S. cerevisiae aging, superoxide DHE fluorescence; at 10 µM, stronger effect = lower value
[4] = molecular target: Beta-adrenergic receptor kinase 1 (Homo sapiens) (UniProt P25098); assay: GRK2 binders displacing RNA aptamer, biochemical, validation, human GRK2, bead flow cytometry (AID 488806;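 active = aptamer binding inhibition above 30%, about 3 SD of noise from non-fluorescent compounds; inactive = inhibition at or below 30%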); conditions: bead-bound GRK2, FAM-aptamer displacement, at 10 µM, stronger effect = higher value
[5] = molecular target: AP-2 complex subunit beta (Homo sapiens) (UniProt P63010); assay: inhibitors of arrestin peptide binding to AP2, pilot screen, biochemical, validation set, GST-AP2 beads, flow cytometry (AID 504541;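 active = inhibition above 54%, about 3 SD of non-fluorescent compounds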;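 note: AP2 carries R879A mutation and is captured from E. coli lysate; bead-bound FITC arrestin peptide fluorescence measuring arrestin peptide binding to AP2; 0% = DMSO wells and 100% = excess unlabeled arrestin peptide control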); conditions: FITC arrestin peptide, at 10 µM, stronger effect = higher value, AP2 beta2 appendage fragment, R879A mutant
[6] = yeast V-ATPase proton transport modulators, S. cerevisiae, pHLuorin, HTS validation (AID 504600);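 note: plate controls were DMSO for no effect and reference compound for full effect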; conditions: S. cerevisiae pHLuorin cytosolic pH, at 10 µM, stronger effect = higher value
[7] = tested on: anti-desmoglein-3 scFv antibody binding to human DSG3; assay: inhibitors of anti-DSG3 scFv binding to DSG3, pilot screen, biochemical, validation compound set, bead-based, flow cytometry (AID 588368;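 active = binding below the plate cutoff, the plate median minus 3 SD, with a reading above zero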;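 note: signal is the median channel fluorescence of bead-bound GFP antibody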); conditions: Protein G beads, DSG3-Fc, scFv-GFP binding, at 10 µM, stronger effect = lower value
[8] = inhibitors of fungal efflux pumps CDR1, CDR2, MDR1, pilot screen, validation compound set, multiplex, phenotypic (AID 588506;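 active = efflux inhibition above 0.42, the validation set average plus 4 SD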;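 note: Nile Red retained in cells so higher fluorescence means more efflux inhibition; 0 = negative control wells and 1 = enniatin B 25 µM full block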); conditions: S. cerevisiae pump-expressing triplex, Nile Red efflux flow cytometry; at 10 µM; stronger effect = higher value; the pumps come from Candida albicans
[9] = molecular target: ATP-binding cassette sub-family B member 6 (Homo sapiens) (UniProt Q9NP58); assay: ABCB6 transporter inhibitors, pilot screen, K562-ABCB6 cells, flow cytometry, validation set (AID 588550;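 active = inhibition above the screen-wide mean plus 3 SD, about 51%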;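 note: 0% = DMSO wells and 100% = benzethonium chloride 70 µM positive control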); conditions: K562-ABCB6 porphyrin accumulation, 1 h, at 10 µM, stronger effect = higher value
[10] = promoters of myeloid differentiation in arrested cells, primary screen, cell-based, GFP/MAC1 double positive, flow cytometry, validation set (AID 588685;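 active = differentiation response of at least 50%, scaled between solvent and reference control, from cells with both markers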;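 note: compound exposure lasts four days before antibody staining and flow analysis; 0% = DMSO wells and 100% = 5 µM fulvestrant positive control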); conditions: ER-HoxA9 marrow cells, stronger effect = higher value, normalized: vehicle 0, fulvestrant 100

Sequence of Integrin beta-1 (Homo sapiens) + Integrin alpha-4 (Homo sapiens) (P05556 whole entry, looked up): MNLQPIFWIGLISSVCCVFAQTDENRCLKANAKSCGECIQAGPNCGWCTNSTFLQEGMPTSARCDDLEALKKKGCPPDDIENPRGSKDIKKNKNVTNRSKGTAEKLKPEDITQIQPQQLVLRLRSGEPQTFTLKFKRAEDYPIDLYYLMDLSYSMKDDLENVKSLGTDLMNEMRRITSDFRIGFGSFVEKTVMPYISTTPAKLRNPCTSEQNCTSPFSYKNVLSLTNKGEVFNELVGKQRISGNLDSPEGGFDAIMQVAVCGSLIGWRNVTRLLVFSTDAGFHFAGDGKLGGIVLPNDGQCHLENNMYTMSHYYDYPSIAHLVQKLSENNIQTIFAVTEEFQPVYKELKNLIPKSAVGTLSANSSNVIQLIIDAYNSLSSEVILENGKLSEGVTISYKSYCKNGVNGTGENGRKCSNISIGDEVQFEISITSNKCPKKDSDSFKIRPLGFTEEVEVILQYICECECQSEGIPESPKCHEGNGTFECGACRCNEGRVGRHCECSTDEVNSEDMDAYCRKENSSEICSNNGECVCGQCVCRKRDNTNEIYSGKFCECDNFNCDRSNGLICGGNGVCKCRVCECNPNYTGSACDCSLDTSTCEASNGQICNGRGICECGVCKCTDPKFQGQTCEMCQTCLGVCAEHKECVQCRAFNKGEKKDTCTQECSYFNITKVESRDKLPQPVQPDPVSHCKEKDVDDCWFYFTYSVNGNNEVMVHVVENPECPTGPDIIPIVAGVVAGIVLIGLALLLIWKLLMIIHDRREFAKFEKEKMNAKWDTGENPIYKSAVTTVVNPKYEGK
Sequence of Integrin beta-1 (Homo sapiens) + Integrin alpha-4 (Homo sapiens) (P13612 whole entry, looked up): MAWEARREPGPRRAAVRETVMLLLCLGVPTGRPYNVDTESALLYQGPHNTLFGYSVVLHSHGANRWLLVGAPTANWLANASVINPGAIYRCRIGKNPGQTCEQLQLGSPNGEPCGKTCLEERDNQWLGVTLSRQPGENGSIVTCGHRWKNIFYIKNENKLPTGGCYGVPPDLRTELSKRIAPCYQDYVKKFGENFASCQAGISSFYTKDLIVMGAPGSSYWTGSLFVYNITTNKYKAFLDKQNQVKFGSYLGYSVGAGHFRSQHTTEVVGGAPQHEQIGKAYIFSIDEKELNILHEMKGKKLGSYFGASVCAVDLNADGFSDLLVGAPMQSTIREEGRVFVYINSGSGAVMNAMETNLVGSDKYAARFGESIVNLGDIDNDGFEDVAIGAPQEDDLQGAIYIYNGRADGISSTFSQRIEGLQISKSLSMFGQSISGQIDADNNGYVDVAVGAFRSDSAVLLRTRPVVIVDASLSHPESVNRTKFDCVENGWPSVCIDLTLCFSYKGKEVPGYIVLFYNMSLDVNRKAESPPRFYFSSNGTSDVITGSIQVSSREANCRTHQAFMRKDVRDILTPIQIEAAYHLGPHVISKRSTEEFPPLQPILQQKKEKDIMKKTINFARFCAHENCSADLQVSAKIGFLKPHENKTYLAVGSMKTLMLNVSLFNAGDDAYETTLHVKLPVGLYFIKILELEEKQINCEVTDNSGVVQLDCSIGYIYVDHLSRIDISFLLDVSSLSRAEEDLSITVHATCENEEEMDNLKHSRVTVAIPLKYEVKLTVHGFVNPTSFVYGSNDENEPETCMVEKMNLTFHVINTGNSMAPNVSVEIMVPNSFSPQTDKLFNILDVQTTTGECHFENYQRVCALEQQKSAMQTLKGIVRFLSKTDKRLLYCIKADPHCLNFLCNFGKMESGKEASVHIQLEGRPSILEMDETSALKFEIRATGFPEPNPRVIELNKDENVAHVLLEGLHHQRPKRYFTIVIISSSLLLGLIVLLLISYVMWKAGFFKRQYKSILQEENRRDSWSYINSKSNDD
Sequence of Beta-adrenergic receptor kinase 1 (Homo sapiens) (P25098 whole entry, looked up): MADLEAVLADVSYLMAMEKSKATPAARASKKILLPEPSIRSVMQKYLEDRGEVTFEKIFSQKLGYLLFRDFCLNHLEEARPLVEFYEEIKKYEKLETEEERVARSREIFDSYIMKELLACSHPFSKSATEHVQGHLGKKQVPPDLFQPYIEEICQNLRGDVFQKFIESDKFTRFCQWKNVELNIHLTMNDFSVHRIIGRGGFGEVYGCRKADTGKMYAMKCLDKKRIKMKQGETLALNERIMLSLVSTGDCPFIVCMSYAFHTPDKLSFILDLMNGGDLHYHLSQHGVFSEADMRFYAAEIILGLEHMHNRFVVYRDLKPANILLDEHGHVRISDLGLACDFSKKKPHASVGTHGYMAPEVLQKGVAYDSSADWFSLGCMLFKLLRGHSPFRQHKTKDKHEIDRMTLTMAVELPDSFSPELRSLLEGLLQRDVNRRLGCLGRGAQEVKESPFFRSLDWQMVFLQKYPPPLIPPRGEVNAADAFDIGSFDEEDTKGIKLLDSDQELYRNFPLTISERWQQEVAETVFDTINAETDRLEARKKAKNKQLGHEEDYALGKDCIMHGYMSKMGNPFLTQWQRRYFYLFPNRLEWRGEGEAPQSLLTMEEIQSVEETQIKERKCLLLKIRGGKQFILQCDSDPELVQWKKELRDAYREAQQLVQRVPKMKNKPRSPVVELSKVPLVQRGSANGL
Sequence of AP-2 complex subunit beta (Homo sapiens) (P63010 whole entry, looked up, the tested form may be a part, one chain of several): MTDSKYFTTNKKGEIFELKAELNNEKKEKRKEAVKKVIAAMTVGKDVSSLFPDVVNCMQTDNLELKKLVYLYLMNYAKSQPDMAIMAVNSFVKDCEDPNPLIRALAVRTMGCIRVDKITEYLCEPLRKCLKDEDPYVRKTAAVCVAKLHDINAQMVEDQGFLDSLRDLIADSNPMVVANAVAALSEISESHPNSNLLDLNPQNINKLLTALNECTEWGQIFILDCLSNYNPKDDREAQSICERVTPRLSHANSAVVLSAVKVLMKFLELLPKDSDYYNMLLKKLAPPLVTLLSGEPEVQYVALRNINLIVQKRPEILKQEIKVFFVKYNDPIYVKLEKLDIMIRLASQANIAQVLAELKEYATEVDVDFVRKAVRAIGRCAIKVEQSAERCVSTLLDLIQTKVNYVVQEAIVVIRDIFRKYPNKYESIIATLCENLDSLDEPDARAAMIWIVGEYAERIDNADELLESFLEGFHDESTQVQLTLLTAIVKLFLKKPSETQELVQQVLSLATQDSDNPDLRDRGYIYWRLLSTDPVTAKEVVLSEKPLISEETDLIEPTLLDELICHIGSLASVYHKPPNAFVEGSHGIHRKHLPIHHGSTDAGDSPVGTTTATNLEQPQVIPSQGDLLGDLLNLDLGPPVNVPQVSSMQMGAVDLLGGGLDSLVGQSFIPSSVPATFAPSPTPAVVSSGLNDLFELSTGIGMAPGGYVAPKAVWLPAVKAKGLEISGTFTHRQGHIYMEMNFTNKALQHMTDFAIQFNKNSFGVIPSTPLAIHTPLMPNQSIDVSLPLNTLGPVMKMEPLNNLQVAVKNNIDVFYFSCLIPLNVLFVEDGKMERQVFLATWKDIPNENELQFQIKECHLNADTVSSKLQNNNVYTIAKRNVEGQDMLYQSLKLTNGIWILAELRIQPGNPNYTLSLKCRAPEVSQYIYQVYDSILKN
Sequence of ATP-binding cassette sub-family B member 6 (Homo sapiens) (Q9NP58 whole entry, looked up): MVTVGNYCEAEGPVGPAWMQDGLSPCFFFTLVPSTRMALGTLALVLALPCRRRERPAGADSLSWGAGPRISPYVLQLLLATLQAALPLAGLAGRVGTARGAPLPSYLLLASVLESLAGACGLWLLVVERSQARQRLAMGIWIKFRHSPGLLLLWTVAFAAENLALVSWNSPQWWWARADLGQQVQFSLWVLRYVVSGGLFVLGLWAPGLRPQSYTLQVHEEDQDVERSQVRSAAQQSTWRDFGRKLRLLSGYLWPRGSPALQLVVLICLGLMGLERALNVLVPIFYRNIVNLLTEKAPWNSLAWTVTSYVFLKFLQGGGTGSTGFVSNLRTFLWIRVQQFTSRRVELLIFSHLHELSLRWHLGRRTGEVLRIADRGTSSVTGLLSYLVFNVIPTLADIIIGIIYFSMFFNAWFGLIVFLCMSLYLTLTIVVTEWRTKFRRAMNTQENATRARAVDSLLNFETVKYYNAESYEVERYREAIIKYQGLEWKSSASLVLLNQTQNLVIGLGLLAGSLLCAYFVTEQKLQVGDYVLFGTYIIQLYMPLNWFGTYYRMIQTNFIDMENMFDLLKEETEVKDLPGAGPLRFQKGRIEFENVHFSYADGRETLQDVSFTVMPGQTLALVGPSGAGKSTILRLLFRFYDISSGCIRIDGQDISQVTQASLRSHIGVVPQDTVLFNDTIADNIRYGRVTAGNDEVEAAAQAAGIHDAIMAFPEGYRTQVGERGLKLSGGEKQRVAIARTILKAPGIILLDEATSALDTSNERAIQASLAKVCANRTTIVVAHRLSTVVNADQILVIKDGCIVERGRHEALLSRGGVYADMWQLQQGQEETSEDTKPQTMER

Compound	double positive events [1] [%]	vesicle binding response [1]	inhibition [2]	superoxide response (% of plate) [3]	aptamer binding inhibition [4]	inhibition [5]	response [6]	binding (% of control) [7]	efflux inhibition (fraction of control) [8]	inhibition [9]	differentiation response [10]
c1ccc2c(CC3=NCCN3)cccc2c1	49.4	192% (inactive)	11.9% (inactive)	99% (inactive)	1% (inactive)	-1.38% (inactive)	1.28% (inactive)	96.2% (inactive)	-0.16 (inactive)	11% (inactive)	7.87% (inactive)
COc1ccc(-c2coc3cc(OC(=O)N4CCOCC4)ccc3c2=O)cc1	62.6	185% (inactive)	-9.57% (inactive)	105% (inactive)	-3% (inactive)	-9.14% (inactive)	4.61% (inactive)	109% (inactive)	-0.16 (inactive)	10% (inactive)	19.2% (inactive)
CN(C)C(=O)C(CCN1CCC(O)(c2ccc(Cl)cc2)CC1)(c1ccccc1)c1ccccc1	70.4	180% (inactive)	44% (inactive)	86.8% (inactive)	1% (inactive)	2.98% (inactive)	6.9% (inactive)	104% (inactive)	0.08 (inactive)	2% (inactive)	-3.02% (inactive)
Cc1ccsc1/C=N\NC(=O)c1ccc2c(c1)OCO2	62.5	183% (inactive)	10.9% (inactive)	97% (inactive)	3% (inactive)	11.1% (inactive)	1.01% (inactive)	99.5% (inactive)	-0.12 (inactive)	7% (inactive)	1.41% (inactive)
CCCCNC(=O)NS(=O)(=O)c1ccc(C)cc1	56.1	172% (inactive)	12.8% (inactive)	108% (inactive)	4% (inactive)	-9.7% (inactive)	8.22% (inactive)	99% (inactive)	-0.05 (inactive)	9% (inactive)	-19.6% (inactive)
COc1cc2cc(C(=O)O)n(C)c2c(OC)c1OC	54.5	184% (inactive)	5.36% (inactive)	103% (inactive)	-6% (inactive)	17.7% (inactive)	-19.4% (inactive)	106% (inactive)	-0.01 (inactive)	2% (inactive)	-3.43% (inactive)
C[C@@H]1C[C@H]2[C@@H]3C[C@H](F)C4=CC(=O)C=C[C@]4(C)[C@@]3(F)[C@@H](O)C[C@]2(C)[C@@]1(O)C(=O)CO	55	206% (inactive)	2.56% (inactive)	92.5% (inactive)	2% (inactive)	-9.58% (inactive)	10.1% (inactive)	103% (inactive)	-0.09 (inactive)	9% (inactive)	-1.82% (inactive)
